High-throughput results from PubChem.
Sampled rows, rich in hits. Any-hit rate of the full collection: about 3.6%.
HTT prom inh: Primary qHTS for Identification of Small Molecule Inhibitors of Huntingtin Promoter Activity | HEK293 HTT promoter firefly luciferase reporter, 24 h | Potency, µM (series often up to 57.5 µM), most hits filed as inhibitors | 0.93% of 48,000 active; also: nearly all actives have a fitted effect of over 50% in size
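Firefly luciferase signal from promoter-reporter HEK293 cells was scaled between vehicle (0%) and zero RLU (-100%). Compounds were tested at final concentrations of up to 57.5 uM over 24 h at 37 degrees C. PTC124 at 50 uM final served as control inhibitor.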
HTT-AS promoter: Primary qHTS for Identification of Small Molecule Activators of Huntingtin-Antisense Promoter Activity. HEK293 HTT-AS promoter firefly luciferase reporter, 24 h; response scale: percent change from vehicle, -100% = no light. Potency, µM (doses to about 57.5 µM), hits mostly activators. 0.24% of 48,000 active. AID 1508624, 2021; also: nearly all actives have a fitted effect of over 55% in size
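Luminescence was read after Dual-Glo reagent and a 10 min room-temperature incubation. Values were normalized to vehicle (0% activity) and zero RLU (-100% activity). Reporter HEK293 cells had been exposed to compounds (up to 57.5 uM final) for 24 h.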
mTORC1 inh: Acumen qHTS Assay for Inhibitors of the mTORC1 Signaling Pathway in MEF (Tsc2-/-, p53-/-) Cells: Sytravon | Potency, µM (titrated, usually from 38.3 µM), hits mostly inhibitors | Tsc2-/- p53-/- MEF, phospho-rpS6 immunofluorescence/PI, 24 h | 0.78% of 44,000 active | AID 493208, 2011; also: nearly all actives have a fitted effect of over 50% in size
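Cell-based qHTS: Tsc2-/- p53-/- MEF, 24 h cpd, 37 °C; fix/perm, anti-phospho-S6 Alexa-488 + PI; Acumen 488 nm scan; pS6/PI ratio, % positive cells; rapamycin 7.5 nM = inhibition ref; PI count = viability.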
PMP22 txn: Cell-based coincidence reporter assay to measure PMP22 gene transcription in S16 Pmp22-F2sN cells - Primary screen. 2% of 43,000 active. AID 1508649, 2021. Potency, µM (series often up to 57.5 µM), hits mostly inhibitors. S16 Pmp22-F2sN Schwann cells, FLuc/NLuc coincidence luminescence, 24 h; active = clear falling dose curves in both reporters; inconclusive = both reporters move, but less clearly or upward; inactive = either reporter flat; the % is the NLuc reporter signal
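Reporter cells (S16 Pmp22-F2sN, 500–1,000 per well) exposed to compounds for 24 h, 37C, 5% CO2; lysis with FLuc read after 10 min, then Stop&Glo and NLuc read after 10 min.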
S16 F2sN tox: Cell viability qHTS assay in S16 Pmp22-F2sN cells. AID 1508642, 2021. Potency, µM (highest dose often 57.5 µM), most hits filed as cytotoxic. 0.48% of 43,000 active. S16 Pmp22-F2sN Schwann cells (luciferase reporters placed in the Pmp22 gene) viability, CellTiter-Glo, 24 h; also: nearly all actives have a fitted effect of over 65% in size
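CellTiter-Glo counter-screen, qHTS, 1536-well. Cells: S16(c9) Pmp22-F2sN, 500-1,000/well in DMEM + 10% FBS. Cpd 23 nL pin transfer, 24 h, 37C/5% CO2. Read: luminescence, CCD imager.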
NLuc sat counter: Biochemical NLuc saturation counterscreen for small molecule modulators of PMP22 gene expression - Nano-Glo assay; Potency, µM (titrated, usually from 57.5 µM), usual class: inhibitors; 4% of 690 active; shares compounds with PMP22 txn; AID 1508638, 2021; Secreted NLuc enzyme (filtered S16 cell medium), Nano-Glo luminescence
NLuc Km counter: Biochemical coelenterazine-based NLuc counterscreen for small molecule modulators of PMP22 gene expression - Km assay. secreted NLuc enzyme, coelenterazine luminescence, Km conditions. Potency, µM (top dose mostly 57.5 µM), most hits filed as inhibitors. shares compounds with PMP22 txn. 5% of 690 active. AID 1508639, 2021
FLuc counter: Biochemical FLuc counterscreen for small molecule modulators of PMP22 gene expression. purified P. pyralis FLuc, luminescence, 10 min. AID 1508640, 2021. shares compounds with PMP22 txn. 690 tested, under 10 active. Potency, µM (titrated, usually from 57.5 µM), hits mostly inhibitors
Target sequence (P08659 whole entry, looked up): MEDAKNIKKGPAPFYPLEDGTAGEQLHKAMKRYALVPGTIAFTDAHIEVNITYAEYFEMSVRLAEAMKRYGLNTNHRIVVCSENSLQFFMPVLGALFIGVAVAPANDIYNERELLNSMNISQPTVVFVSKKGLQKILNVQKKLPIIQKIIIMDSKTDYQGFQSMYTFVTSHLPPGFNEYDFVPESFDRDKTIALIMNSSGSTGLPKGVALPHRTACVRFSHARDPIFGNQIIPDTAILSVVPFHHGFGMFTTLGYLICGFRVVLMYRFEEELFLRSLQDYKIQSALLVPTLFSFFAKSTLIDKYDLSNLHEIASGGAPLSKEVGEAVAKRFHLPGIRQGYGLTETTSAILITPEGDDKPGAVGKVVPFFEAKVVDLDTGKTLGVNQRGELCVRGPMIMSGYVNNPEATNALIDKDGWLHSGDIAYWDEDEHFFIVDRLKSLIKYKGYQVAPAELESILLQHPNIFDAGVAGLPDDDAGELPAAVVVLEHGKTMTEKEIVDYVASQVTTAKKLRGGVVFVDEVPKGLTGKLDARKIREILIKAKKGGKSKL
S16 viab conf: Cell viability qHTS assay in S16 Pmp22-F2sN cells - Confirmatory screen; shares compounds with PMP22 txn; S16 Schwann cells viability, CellTiter-Glo ATP luminescence, 24 h; Potency, µM (series often up to 57.5 µM), actives largely listed as cytotoxic; 7% of 690 active
PMP22 txn cnf: Cell-based coincidence reporter assay to measure PMP22 gene transcription in S16 Pmp22-F2sN cells - Confirmatory screen | shares compounds with PMP22 txn | S16 Schwann cells Pmp22-F2sN, dual luciferase, 24 h | Potency, µM (titrated, usually from 57.5 µM), hits mostly inhibitors | 22% of 690 active | AID 1508646, 2021; active = clear falling dose curves in both reporters; inconclusive = both reporters move, but less clearly or upward; inactive = either reporter flat; the % is the FLuc reporter signal
Hits are given with their value; n = inactive; u = inconclusive; x = no result given; [ ] = remark or other dose. Unless noted, calls follow the shape of the dose curve; as a rule, active = well fitted curve in the direction sought with a large enough effect; inconclusive = small, poorly fitted or top-dose-only effect, or another doubt; inactive = no such curve, though single readings can be large; an effect the other way counts as inactive or inconclusive.

SMILES	HTT prom inh	HTT-AS promoter	mTORC1 inh	PMP22 txn	S16 F2sN tox	others
Cc1ccc(CN2c3ccccc3-c3nc(SCC(=O)Nc4c(C)cc(C)cc4C)ncc3S2(=O)=O)cc1	n	n	n	u	28µM
COC(=O)COc1ccc(-c2nnc(Nc3ccc(O)cc3)c3ccccc23)cc1	n	n	u	11µM	u	NLuc sat counter=12µM;NLuc Km counter=11µM;FLuc counter=n;S16 viab conf=n;PMP22 txn cnf=u
Cc1ccc(S(=O)(=O)Nc2nc3ccccc3nc2Nc2ccc3nsnc3c2)cc1	n	n	x	x	x
Cc1ccc(NC(=O)CSc2nc(-c3ccc(F)cc3)nc3c2Cc2c(CO)cnc(C)c2O3)cc1C	n	n	n	n	n
COc1ccc(-c2nnc(SCC(=O)NCc3ccccc3)nc2-c2ccc(OC)c(OC)c2)cc1OC	u	n	n	7.27µM	n	NLuc sat counter=u;NLuc Km counter=u;FLuc counter=n;S16 viab conf=n;PMP22 txn cnf=u
CCN1CCN(c2nc3c(S(=O)(=O)c4ccc(C)cc4)nnn3c3ccsc23)CC1	n	n	n	17µM	n	NLuc sat counter=n;NLuc Km counter=n;FLuc counter=n;S16 viab conf=n;PMP22 txn cnf=n
CC(NC(=O)Cn1c(=O)oc2cc(S(=O)(=O)N3CCCCCC3)ccc21)c1ccccc1 (stereo not drawn)	n	n	n	n	n
c1ccc(N2CCN(c3ncnc4[nH]ncc34)CC2)cc1	n	n	14.7µM	n	n
O=c1ccn([C@@H]2O[C@H](CO)[C@H](O)[C@H]2O)c(=O)[nH]1	u	n	x	x	x
CCCc1nn2c(=O)cc(COC(=O)c3cccc(NC(=O)CCc4ccccc4)c3)nc2s1	n	n	n	n	n
CC(=O)OCC(=O)[C@@]12N=C(C)O[C@H]1C[C@H]1[C@@H]3CCC4=CC(=O)C=C[C@]4(C)[C@@H]3[C@@H](O)C[C@@]12C	u	n	x	x	x
Cc1c(Cn2c(C)nc3c(C(=O)O)cc(N4CCOCC4)cc32)cccc1C(F)(F)F	n	n	x	x	x
COCCNc1nc2c(c(=O)n(C)c(=O)n2C)n1Cc1c(F)cccc1Cl	u	n	n	13µM	u	NLuc sat counter=n;NLuc Km counter=n;FLuc counter=n;S16 viab conf=n;PMP22 txn cnf=n
CN1CCC(CNc2ccc3ncc(-c4cccc(OC(F)(F)F)c4)n3n2)CC1	u	n	x	x	x
COc1cc(N2CCC(C(N)=O)CC2)ccc1Nc1nc(N)c(Cl)c(Nc2ccccc2S(=O)(=O)C(C)C)n1	u	n	x	x	x
CCc1ccc(NS(=O)(=O)c2cc(-c3cnc(C4CC4)o3)ccc2C)cc1	u	n	n	n	u
Cc1ccn(-c2ccc(-c3ncco3)cc2)c(=O)c1-c1ccc2nc(N)ncc2c1	n	n	x	x	x
Cc1cccc(C(=O)Nc2cccc(C(=O)OCc3cc(=O)n4nc(C(C)C)sc4n3)c2)c1	n	n	n	13µM	n	NLuc sat counter=n;NLuc Km counter=n;FLuc counter=u;S16 viab conf=n;PMP22 txn cnf=n
CCc1ccc(CNc2ncc(-c3cccc(OC)c3)n2C)cc1	n	n	13µM	u	u	NLuc sat counter=n;NLuc Km counter=n;FLuc counter=n;S16 viab conf=u;PMP22 txn cnf=u
Cc1nnc(N2CCC(C(=O)NC3CCCCC3)CC2)c2nn(-c3ccc(Cl)cc3)c(C)c12	n	n	n	n	n
Cc1ccc2nc(NC(=O)CSc3nc4c(c(=O)n3-c3ccccc3)SCC4)sc2c1	u	n	x	x	x
O=S(=O)(c1cccc(Cl)c1)c1nnn2c1nc(NC1CCCCCC1)c1sccc12	n	n	n	10µM	n	NLuc sat counter=n;NLuc Km counter=n;FLuc counter=n;S16 viab conf=n;PMP22 txn cnf=u
CCOc1ccc(OCC)c(NC(=O)CN(C)S(=O)(=O)c2ccc3c(c2)CCCC(=O)N3)c1	u	n	n	20µM	n	NLuc sat counter=n;NLuc Km counter=n;FLuc counter=n;S16 viab conf=n;PMP22 txn cnf=n
Cc1cnc(CNC(=O)c2c(=O)c3ccc(N4CCCN(C)CC4)nc3n3c2sc2ccccc23)cn1	n	n	x	x	x
Cc1ccc(S(=O)(=O)N2CCN(Cc3noc(CCC(=O)N4CCCCC4)n3)CC2)c(C)c1	n	n	n	u	n	NLuc sat counter=n;NLuc Km counter=n;FLuc counter=n;S16 viab conf=n;PMP22 txn cnf=n
SMILES	HTT prom inh	HTT-AS promoter	mTORC1 inh	PMP22 txn	S16 F2sN tox	others
COc1ccc(CC2SC(=O)NC2=O)cc1C(=O)NCc1ccc(C(F)(F)F)cc1 (stereo not drawn)	n	n	x	x	x
Cc1nnc(N2CCC(C(=O)N3CCCCC3)CC2)c2nn(-c3ccc(Cl)cc3)c(C)c12	n	n	n	19µM	u	NLuc sat counter=n;NLuc Km counter=n;FLuc counter=n;S16 viab conf=n;PMP22 txn cnf=u
COc1ccc(CNC(=O)C2CCCN(c3nnc(C)c4c(C)n(-c5ccc(C)cc5)nc34)C2)cc1 (stereo not drawn)	n	n	n	17µM	u	NLuc sat counter=u;NLuc Km counter=u;FLuc counter=n;S16 viab conf=u;PMP22 txn cnf=u
N#CC1=C2SCN(C3CCCCC3)CN2C(=O)CC1c1c(F)cccc1Cl (stereo not drawn)	n	n	n	9.5µM	n	NLuc sat counter=11µM;NLuc Km counter=7.7µM;FLuc counter=n;S16 viab conf=n;PMP22 txn cnf=n
CCN(C(=O)CSc1nc(-c2ccccc2)no1)c1cccc(C)c1	3.2µM	n	n	13µM	n	NLuc sat counter=19µM;NLuc Km counter=4.8µM;FLuc counter=n;S16 viab conf=u;PMP22 txn cnf=n
O=C(NCc1ccc(Cl)cc1)C(=O)Nc1cccc(Br)c1	n[11.5 µM]	n	n	16µM	n	NLuc sat counter=n;NLuc Km counter=n;FLuc counter=n;S16 viab conf=u;PMP22 txn cnf=u
CO[C@H]1C=CC=C(C)C(=O)NC2=CC(=O)C(NCCN(C)C)=C(C[C@@H](C)C[C@H](OC)[C@@H](O)[C@@H](C)C=C(C)[C@@H]1OC(N)=O)C2=O	u	n	x	x	x
CCOc1ccc(NC(=O)c2oc3ccccc3c2NC(=O)c2c(F)cccc2F)cc1	n	n	n	n	n
O=C(NCc1cccnc1)C(=O)NCC(c1cccnc1)N1CCN(c2ccc(F)cc2)CC1 (stereo not drawn)	u	n	n	u	n
CCOC(=O)c1cc2c(=O)n3ccccc3nc2n(CC2CCCO2)c1=NC(=O)c1cccc(C(F)(F)F)c1 (stereo not drawn)	n	n	n	4.9µM	n	NLuc sat counter=n;NLuc Km counter=u;FLuc counter=n;S16 viab conf=n;PMP22 txn cnf=u
CN[C@@H]1C[C@H]2O[C@@](C)([C@H]1OC)n1c3ccccc3c3c4c(c5c6ccccc6n2c5c31)C(=O)N[C@H]4O	u	n	x	x	x
COc1ccccc1-c1nc2c(c(SCC(=O)Nc3ccc(C)c(C)c3)n1)Cc1c(CO)cnc(C)c1O2	u	n	n	17µM	n	NLuc sat counter=u;NLuc Km counter=u;FLuc counter=n;S16 viab conf=n;PMP22 txn cnf=u
Cc1ncc(CO)c2c1Oc1nc(-c3ccc(Cl)cc3)nc(SCC(=O)N3CCCCC3)c1C2	n	n	n	u	u
